This note sets out measurements from PubChem BioAssay.

Active and inactive are the calls of the source.

A short description of assay [1]: binders of probe aFSTL3 on microarray, primary screen, stem cell growth factor project, biochemical, small-molecule microarray, fluorescence 635/667 (AID 1064).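 Also: measures binding of the biotinylated anti-FSTL3 antibody to printed compounds.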 To be noted: higher = more signal.
Assay [2] is described as follows: binders from COS7 lysate, DM2A8 probe, primary screen, torsin A project, cell lysate, small-molecule microarray, fluorescence 635/667 (AID 1065). Particulars: higher = more signal, COS7 lysate expressing mutant human TOR1A.
Assay [3] can be described thus: binders of probe aFGF2 on microarray, primary screen, stem cell growth factor project, biochemical, small-molecule microarray, fluorescence 635/667 (AID 1067).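 Also: measures binding of biotinylated aFGF2 protein to printed compounds on slides; z-score merges feature fluorescence and signal-to-noise across triplicate slides.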 To be noted: higher = more signal.
The nature of assay [4]: binders of probe aFGF10 on microarray, primary screen, stem cell growth factor project, biochemical, small-molecule microarray, fluorescence 635/667 (AID 1071).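 Also: score merges 667 nm spot intensity and signal to noise from triplicate slides.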 Particulars: higher = more signal.
Assay [5] concerns the target Neurogenic locus notch homolog protein 2 (Homo sapiens) (UniProt Q04721). The assay is described as follows: Notch2 binders on small-molecule microarrays, primary screen, biochemical, small-molecule microarray, 635 nm fluorescence, stem cell growth factors (AID 1073). To be noted: Notch2 binding, higher = more signal.
The target of assay [6] is Pro-neuregulin-1, membrane-bound isoform (Homo sapiens) (UniProt Q02297). The assay is described as follows: NRG1 binders on small-molecule microarrays, primary screen, psychiatric disease protein project, biochemical, small-molecule microarray, fluorescence 635/667 (AID 1075).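 Also: score combines 667 nm spot fluorescence with signal to noise.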 Particulars: NRG1 binding, 635 nm fluorescence, higher = more signal.
Assay [7] deals with Neuregulin-1 EGF-like domain. The assay is described as follows: binders of neuregulin-1 EGF-like domain, primary screen, biochemical, small-molecule microarray, 635 nm fluorescence (AID 1081).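 Also: binding of the protein to compounds printed on small-molecule microarray slides.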 Particulars: small-molecule microarray binding, higher = more signal.
Assay [8] in a line: FRG1 promoter luciferase signal modulators, primary screen, FRG1 inhibition for FSHD, cell-based, C2C12 myotubes, firefly/Renilla luciferase, luminescence (AID 1084). Particulars: higher = more signal, called active from +8 up or from −8 down.
A short description of assay [9]: binders of probe aFST on microarray, primary screen, stem cell growth factor project, biochemical, small-molecule microarray, fluorescence 635/667 (AID 1086).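 Also: score merges 667 nm fluorescence with signal-to-noise of each printed compound spot.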 Particulars: higher = more signal.
The nature of assay [10]: binders of probe aHhip on microarray, primary screen, stem cell growth factor project, biochemical, small-molecule microarray, fluorescence 635/667 (AID 1087).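 Also: score merges spot fluorescence at 667nm with spot signal to noise ratio.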 Particulars: higher = more signal.

Chain of Neurogenic locus notch homolog protein 2 (Homo sapiens) (Q04721 whole entry, looked up, canonical isoform): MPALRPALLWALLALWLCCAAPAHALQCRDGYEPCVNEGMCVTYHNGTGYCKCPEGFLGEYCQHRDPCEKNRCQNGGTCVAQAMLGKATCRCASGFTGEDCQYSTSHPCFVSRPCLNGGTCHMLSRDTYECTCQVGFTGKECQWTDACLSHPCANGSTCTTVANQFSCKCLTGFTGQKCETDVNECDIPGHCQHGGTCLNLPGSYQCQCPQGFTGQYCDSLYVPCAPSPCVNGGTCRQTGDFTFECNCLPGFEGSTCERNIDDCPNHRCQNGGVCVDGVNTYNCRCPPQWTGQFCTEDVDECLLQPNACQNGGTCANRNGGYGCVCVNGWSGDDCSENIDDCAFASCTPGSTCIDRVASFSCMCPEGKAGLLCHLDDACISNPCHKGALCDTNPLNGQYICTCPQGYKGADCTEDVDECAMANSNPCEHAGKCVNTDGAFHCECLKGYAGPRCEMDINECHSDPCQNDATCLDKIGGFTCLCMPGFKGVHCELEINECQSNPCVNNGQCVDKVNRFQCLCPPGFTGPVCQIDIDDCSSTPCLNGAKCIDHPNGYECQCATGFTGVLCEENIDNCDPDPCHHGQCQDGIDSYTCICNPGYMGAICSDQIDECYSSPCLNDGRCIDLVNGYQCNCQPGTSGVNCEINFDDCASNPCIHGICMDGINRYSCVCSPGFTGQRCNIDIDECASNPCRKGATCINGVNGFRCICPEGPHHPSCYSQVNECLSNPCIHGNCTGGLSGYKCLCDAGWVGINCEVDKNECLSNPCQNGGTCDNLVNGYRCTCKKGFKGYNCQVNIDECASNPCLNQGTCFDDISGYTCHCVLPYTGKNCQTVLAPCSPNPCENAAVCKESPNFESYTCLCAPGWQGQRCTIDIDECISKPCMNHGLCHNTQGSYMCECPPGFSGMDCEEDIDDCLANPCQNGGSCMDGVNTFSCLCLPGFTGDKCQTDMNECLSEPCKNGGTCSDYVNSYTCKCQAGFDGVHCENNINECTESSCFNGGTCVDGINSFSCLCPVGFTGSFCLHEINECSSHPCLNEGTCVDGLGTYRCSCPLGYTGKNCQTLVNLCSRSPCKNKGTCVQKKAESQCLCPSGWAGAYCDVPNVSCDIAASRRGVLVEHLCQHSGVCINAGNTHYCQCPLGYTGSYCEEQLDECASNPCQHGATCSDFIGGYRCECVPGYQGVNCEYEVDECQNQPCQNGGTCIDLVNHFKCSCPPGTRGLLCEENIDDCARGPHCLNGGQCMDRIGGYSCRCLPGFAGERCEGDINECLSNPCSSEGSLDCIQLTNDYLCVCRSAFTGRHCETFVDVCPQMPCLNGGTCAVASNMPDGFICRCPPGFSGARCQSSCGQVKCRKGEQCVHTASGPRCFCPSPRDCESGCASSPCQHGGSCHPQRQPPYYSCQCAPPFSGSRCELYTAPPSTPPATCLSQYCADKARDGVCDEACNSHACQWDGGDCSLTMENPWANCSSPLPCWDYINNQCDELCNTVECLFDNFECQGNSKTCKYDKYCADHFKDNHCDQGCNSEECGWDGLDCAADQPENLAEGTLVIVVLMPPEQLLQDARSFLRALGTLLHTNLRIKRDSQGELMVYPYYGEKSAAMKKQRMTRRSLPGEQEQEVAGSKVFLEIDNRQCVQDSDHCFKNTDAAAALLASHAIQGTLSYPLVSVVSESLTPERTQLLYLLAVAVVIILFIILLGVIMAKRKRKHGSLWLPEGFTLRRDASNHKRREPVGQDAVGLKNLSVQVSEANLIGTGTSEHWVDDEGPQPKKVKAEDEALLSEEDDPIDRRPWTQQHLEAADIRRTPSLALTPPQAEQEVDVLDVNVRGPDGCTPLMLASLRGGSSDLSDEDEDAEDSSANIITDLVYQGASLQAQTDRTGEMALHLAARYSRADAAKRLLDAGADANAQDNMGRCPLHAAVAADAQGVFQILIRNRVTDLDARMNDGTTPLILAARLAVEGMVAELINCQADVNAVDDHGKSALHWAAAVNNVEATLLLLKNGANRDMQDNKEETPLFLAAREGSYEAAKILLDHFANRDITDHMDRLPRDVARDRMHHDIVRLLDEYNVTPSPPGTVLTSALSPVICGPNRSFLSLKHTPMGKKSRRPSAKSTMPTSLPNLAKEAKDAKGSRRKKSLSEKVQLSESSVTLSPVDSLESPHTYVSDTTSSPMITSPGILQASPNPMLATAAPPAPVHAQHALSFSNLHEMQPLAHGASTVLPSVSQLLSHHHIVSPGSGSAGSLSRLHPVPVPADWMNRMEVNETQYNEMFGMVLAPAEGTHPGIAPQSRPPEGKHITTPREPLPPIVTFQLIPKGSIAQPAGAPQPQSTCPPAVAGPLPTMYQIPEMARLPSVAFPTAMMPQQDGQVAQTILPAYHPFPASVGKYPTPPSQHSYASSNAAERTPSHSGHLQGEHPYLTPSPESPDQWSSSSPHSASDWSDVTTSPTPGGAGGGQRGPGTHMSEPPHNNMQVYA
Chain of Pro-neuregulin-1, membrane-bound isoform (Homo sapiens) (Q02297 whole entry, looked up, the tested form may be a part, canonical isoform): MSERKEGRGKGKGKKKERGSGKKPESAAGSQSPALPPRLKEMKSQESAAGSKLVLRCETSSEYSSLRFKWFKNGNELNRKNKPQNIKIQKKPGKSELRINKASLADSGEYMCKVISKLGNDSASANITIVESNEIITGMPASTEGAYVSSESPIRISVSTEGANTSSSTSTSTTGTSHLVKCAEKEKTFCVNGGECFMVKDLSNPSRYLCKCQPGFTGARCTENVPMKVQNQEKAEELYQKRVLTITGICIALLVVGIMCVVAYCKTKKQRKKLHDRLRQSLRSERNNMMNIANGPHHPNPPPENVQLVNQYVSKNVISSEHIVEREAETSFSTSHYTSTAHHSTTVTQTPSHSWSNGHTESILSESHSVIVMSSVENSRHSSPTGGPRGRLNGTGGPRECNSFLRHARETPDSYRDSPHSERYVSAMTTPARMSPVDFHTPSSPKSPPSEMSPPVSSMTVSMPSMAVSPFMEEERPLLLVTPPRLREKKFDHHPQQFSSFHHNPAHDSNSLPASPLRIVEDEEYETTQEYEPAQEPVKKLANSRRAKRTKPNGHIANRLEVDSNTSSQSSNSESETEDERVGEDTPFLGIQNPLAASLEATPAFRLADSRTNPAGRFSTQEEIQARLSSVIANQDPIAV

For the compound `CCN1C(=O)[C@H]2[C@H]3[C@H](O)[C@H](O)CC(=NOCc4ccccc4)[C@@H]3CC[C@H]2C1=O`, the composite z-score in assay [1] was -0.239; in [2], 0.441; in assay [3], -0.197; in assay [4] it was 0.31; in assay [5] it was 0.931; in [6], -0.195. Besides, the composite z-score is 0.567 in [7], 0.0882 in [9] and -0.3 in [10]. Also, the z-score in assay [8] is -0.641 (inactive).

Take `CC(C)=CCCC(C)=CCON=C1C[C@@H](O)[C@@H](O)[C@@H]2[C@@H]3C(=O)N(C[C@@H]4CCCO4)C(=O)[C@@H]3CC[C@@H]12`: the composite z-score in assay [1] was -0.518; in assay [2] it was 1; in [3], -0.134; in [4], 0.84; in assay [5], 0.449; in assay [6], 0.614. Further, the composite z-score in assay [7] was 1.08; in [9], 0.28; in [10], 0.0749. In addition, in [8], the z-score was -0.24 (inactive).

Consider `COC(=O)[C@H](C)NC(=O)[C@@H](C)CO`, for which the composite z-score in [1] is -0.329; in [2] it was 1.2; in [3] it was -0.116; in assay [4] it was 0.75; in assay [5], 0.591; in assay [6] it was 0.515. Also, the results for the composite z-score in assay [7], in assay [9] and in [10] were 1.04, 0.357 and 0.316, respectively. For the same compound, in assay [8], the z-score is -0.256 (inactive).

Regarding `COc1ccc(O[C@H]2C=C[C@@H](c3ccccc3)O[C@@H]2COC(=O)CCC(C)=NOC(C)CN2CCCCc3nc(C)c(C)cc32)cc1` (stereo not given in full), the composite z-score in assay [1] is 0.614; in assay [2], -0.017; in assay [3] it was -0.164; in assay [4], -0.102; in assay [5] it was -0.763; in assay [6], -0.0663. Moreover, the composite z-score is 0.106 in assay [7], -0.62 in [9] and -0.226 in assay [10]. Further, the z-score in assay [8] is 0.766 (inactive).

For the compound `CCN1C(=O)[C@H]2[C@H]3[C@H](O)[C@H](O)CC(=NOC(C)CN4CCCCc5nc(C)c(C)cc54)[C@@H]3CC[C@H]2C1=O` (stereo not given in full), the composite z-score in assay [1] was -0.698; in [2] it was 0.532; in assay [3], -0.138; in [4], 0.223; in assay [5], 0.462; in assay [6] it was -0.531. Besides, the composite z-score in assay [7] was -0.274; in [9] it was 0.253; in [10], 0.119. Also, the z-score in [8] is 0.682 (inactive).

With `CO[C@H]([C@@H](C)[C@H](OC)c1ccccc1)[C@H](C)[C@@H](OC)[C@H](C)C(C)=O`, the composite z-score in assay [1] is -0.426; in assay [2], -0.292; in assay [3], -0.0785; in assay [4], -0.154; in [5], -0.448; in assay [6], -0.383. The composite z-score in assay [7] was -0.944; in [9], 0.0432; in assay [10], 2.49. Further, the z-score in assay [8] is 0.425 (inactive).

Regarding `CCOC(=O)[C@H](Cc1ccccc1)NC(=O)CCC1CC(OC(=O)NCc2ccc3c(c2)OCO3)CC2(CCCC(COC(=O)NCC3CCCCC3)O2)O1` (stereo not given in full), the composite z-score in assay [1] is -0.632; in assay [2] it was 0.247; in assay [3], -0.0775; in assay [4] it was 0.256; in assay [5] it was 1.19; in assay [6] it was 0.306. In addition, the composite z-score in [7] was 1.04; in assay [9], 1.27; in assay [10] it was -0.0994. In addition, the z-score in assay [8] was 1.2 (inactive).

On to `COC(=O)C1=C(C)[C@@H](O)[C@@H](C)[C@H](c2c(OC)c(OC)c(C)c(OC)c2OC)O1`, for which the composite z-score was -0.511 in [1]; 0.487 in assay [2]; -0.131 in assay [3]; 0.166 in [4]; 0.239 in assay [5]; -0.412 in assay [6]. The composite z-score was 0.0778 in [7], 0.0017 in assay [9] and -0.0645 in assay [10]. The z-score in assay [8] was -0.298 (inactive).

`Cc1ccc(C2CC=C(C(=O)O)CN2S(=O)(=O)c2ccc(C)cc2)cc1` (stereo not given): the composite z-score in [1] is 0.004; in assay [2] it was 0.157; in assay [3] it was -0.0258; in assay [4], 0.0852; in [5], 0.677; in assay [6], 1.97. The composite z-score in [7] is 0.937; in [9], 0.374; in [10], 0.0749. Further, in [8], the z-score is -2.06 (inactive).

As for `[N-]=[N+]=NCc1ccccc1C[C@]1(C(=O)NCc2ccccc2)N=C(c2ccc(OCCCO)cc2)O[C@H]1c1ccccc1N=[N+]=[N-]`, the composite z-score in assay [1] is 0.741; in assay [2] it was -0.0741; in assay [3], -0.0231; in assay [4] it was 1.13; in [5], 1.22; in assay [6], 0.799. The composite z-score amounted to 1.01 in assay [7], 1.16 in [9] and 0.295 in [10]. Further, in assay [8], the z-score was -1.34 (inactive).

Regarding `CC(C)OC(=O)C=C1C[C@@H](c2ccc(C#N)cc2)O[C@@H](c2ccc(C#N)cc2)O1`, the composite z-score in assay [1] is -0.475; in assay [2] it was 0.334; in [3], 0.235; in assay [4], 1.01; in [5] it was 1.68; in assay [6], 1.64. In addition, the values for the composite z-score in assay [7], in assay [9] and in assay [10] were 1.21, 1.58 and 0.233, respectively. Besides, the z-score in assay [8] is 0.0509 (inactive).

For the compound `O=C1[C@H]2[C@H]3[C@H](O)[C@H](O)CC(=NOCc4ccccc4)[C@@H]3CC[C@H]2C(=O)N1C1CCCCC1`, the composite z-score in assay [1] is -0.116; in assay [2], 0.487; in [3] it was -0.098; in assay [4], 0.292; in [5], 0.0141; in assay [6], 1.1. Moreover, the composite z-score in assay [7] was found to be 0.564; in assay [9] it was 0.0422; in [10], 0.0024. The z-score in [8] was 0.32 (inactive).
